Compound activity as filed in PubChem BioAssay.
NOMO-1 viab: STK33 inhibitor candidate reducing NOMO-1 cell viability; inhibition, % (no concentration beside the values); 37,000 tested, 7.5% active; NOMO-1 AML viability, CellTiter-Glo luminescence, 72 h; in the data active = inhibition above about 80%; inconclusive = no clear call, values can overlap the other calls
PD-1 reversal: reversal of PD-1 mediated T-cell inhibition; primary human CD4 T cells, PD-L1 beads, CellTiter-Glo 96 h; 29,000 tested, under 10 active; activation, % (concentration not given with the values); AID 2316; call rule not given here
STK33 inh: inhibitors of human STK33 kinase; Q9BYT3; ADP-Glo luminescence, MBP substrate; inhibition, % at 12.5 µM; 27,000 tested, 0.44% active; in the data active = inhibition above about 20%; inconclusive = no clear call, values can overlap the other calls
Target sequence (Q9BYT3 whole entry, looked up): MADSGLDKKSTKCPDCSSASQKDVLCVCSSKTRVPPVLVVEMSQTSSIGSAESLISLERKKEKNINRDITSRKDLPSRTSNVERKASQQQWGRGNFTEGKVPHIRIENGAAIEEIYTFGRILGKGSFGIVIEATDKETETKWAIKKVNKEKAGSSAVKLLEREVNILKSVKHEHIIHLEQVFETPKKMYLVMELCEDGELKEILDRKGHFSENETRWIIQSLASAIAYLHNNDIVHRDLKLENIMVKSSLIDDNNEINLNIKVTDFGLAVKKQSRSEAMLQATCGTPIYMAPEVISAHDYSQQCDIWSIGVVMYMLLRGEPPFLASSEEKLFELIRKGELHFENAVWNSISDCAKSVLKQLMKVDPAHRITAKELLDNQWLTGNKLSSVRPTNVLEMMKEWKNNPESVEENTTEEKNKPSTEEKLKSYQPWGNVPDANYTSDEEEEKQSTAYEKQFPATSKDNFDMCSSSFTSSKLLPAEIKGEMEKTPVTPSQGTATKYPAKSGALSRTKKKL
Of the large screens only hits and unclear results are named; the others gave an inactive call. The sample as a whole holds a higher share of hits than the screen did.

C[C@@H]1CCCCO[C@@H](CN(C)CC2CCCCC2)[C@@H](C)CN([C@H](C)CO)C(=O)c2cc(NC(=O)Nc3ccc(C(F)(F)F)cc3)ccc2O1	NOMO-1 viab 117.0
C[C@@H]1CN([C@H](C)CO)C(=O)c2cccc(NC(=O)C3CC3)c2O[C@H]1CN(C)Cc1ccc(C(F)(F)F)cc1	none (no result: PD-1 reversal, STK33 inh)
CC1=CCC(C(=O)O)C(C(=O)Nc2ccccc2NC(=O)c2ccc(C(F)(F)F)cc2)C1 (stereo not given)	none
CCn1c2c(c3cc(OCc4ccccc4)ccc31)CCCC2=O	none
COc1cc(Cl)c(C)cc1NC(=O)CC1Sc2ccccc2NC1=O (stereo not given)	NOMO-1 viab inconclusive (no result: PD-1 reversal)
COC(=O)c1scc(C#N)c1N=CN(C)C	none
CCCOc1ccc2nc(NC(=O)OC)[nH]c2c1	NOMO-1 viab 104 (no result: PD-1 reversal)
C[C@@H]1CN([C@@H](C)CO)C(=O)c2cccc(NC(=O)C3CCCCC3)c2O[C@@H]1CN(C)Cc1ccc(Oc2ccccc2)cc1	none (no result: STK33 inh)
C[C@H]1CN([C@@H](C)CO)C(=O)c2cccc(NC(=O)Nc3ccc(C(F)(F)F)cc3)c2O[C@@H]1CN(C)Cc1ccc(Oc2ccccc2)cc1	NOMO-1 viab 89.4 (no result: PD-1 reversal, STK33 inh)
COc1cc(C)c(S(=O)(=O)NCCc2c(C)[nH]c3ccccc23)cc1C	none
C[C@H](CO)N1C[C@H](C)[C@H](CN(C)Cc2ccc(Oc3ccccc3)cc2)Oc2c(NC(=O)Nc3ccccc3)cccc2C1=O	none (no result: STK33 inh)
C=C1C(=O)O[C@@H]2/C=C(/C)CC/C=C(/C(=O)O)C[C@@H](OC(=O)/C(C)=C/C)C12 (stereo not given in full)	none
CCC(C)C(=O)c1c(O)cc2c(c1O)CC(CC=C(C)C)C(C)(C)O2 (stereo not given)	NOMO-1 viab 88
C[C@H](CO)N1C[C@H](C)[C@@H](CN(C)Cc2ccc(Oc3ccccc3)cc2)Oc2c(NC(=O)c3ccc(-c4nccs4)cc3)cccc2C1=O	NOMO-1 viab 112 (no result: STK33 inh)
CCC(C)c1cc(N)nc2nc3ccccc3n12 (stereo not given)	none (no result: STK33 inh)
COc1ccc(S(=O)(=O)N(C)C[C@H]2Oc3c(NC(=O)c4nc5ccccc5s4)cccc3C(=O)N([C@@H](C)CO)C[C@H]2C)cc1	none (no result: PD-1 reversal, STK33 inh)
CCOc1c(CNCc2ccccn2)cccc1OC	none
C[C@@H]1CN([C@@H](C)CO)C(=O)Cc2cc(NC(=O)Nc3ccc(C(F)(F)F)cc3)ccc2O[C@@H]1CN(C)CC1CCCCC1	NOMO-1 viab 104
C[C@H]1CN([C@@H](C)CO)C(=O)c2cccc(NC(=O)Nc3ccc(C(F)(F)F)cc3)c2O[C@@H]1CN(C)C(=O)Nc1ccc2c(c1)OCO2	NOMO-1 viab 96 (no result: PD-1 reversal, STK33 inh)
C[C@@H]1CN([C@@H](C)CO)C(=O)c2cc(NC(=O)c3ccncc3)ccc2O[C@@H]1CN(C)Cc1ccc(C(=O)Nc2ccccc2N)cc1	NOMO-1 viab inconclusive (no result: STK33 inh)
CC(C)c1ccccc1OCC(=O)Nc1sc2c(c1C(N)=O)CCCC2	none
COc1cc(O)c(C(=O)/C=C/c2ccccc2)c(OC)c1	NOMO-1 viab 93.3 (no result: PD-1 reversal)
CCCCN1C(=O)C(O)(CC(=O)c2ccco2)c2ccccc21 (stereo not given)	NOMO-1 viab 119.3
O=S(=O)(CCSc1nccc(-c2ccc(Cl)cc2)n1)c1ccc(Cl)cc1	none (no result: STK33 inh)
COc1cc2ccc(=O)oc2cc1OCC=C(C)C	none (no result: NOMO-1 viab, PD-1 reversal)
C[C@H]1CC(O)C23COC(=O)[C@@H]2CCC[C@@H]3[C@@]12C[C@@H](c1ccoc1)OC2=O (stereo not given in full)	none (no result: NOMO-1 viab, PD-1 reversal)
O=C1C(=O)N(CCc2ccccc2)C(c2ccco2)C1C(=O)c1cc2ccccc2o1 (stereo not given)	none
c1ccc(-c2nc3ccc(Cc4ccc5nc(-c6ccccn6)c(-c6ccccn6)nc5c4)cc3nc2-c2ccccn2)nc1	none
CC[C@]1(O)C[C@H]2CN(CCc3c([nH]c4ccccc34)[C@@](C(=O)OC)(c3cc4c(cc3OC)N(C=O)[C@H]3[C@@](O)(C(=O)OC)[C@H](OC(C)=O)[C@@]5(CC)C=CCN6CC[C@]43[C@@H]65)C2)C1	NOMO-1 viab 94
C[C@@H]1CN([C@@H](C)CO)C(=O)c2cc(NC(=O)Nc3ccccc3)ccc2O[C@@H]1CN(C)C(=O)Nc1ccc(C(F)(F)F)cc1	NOMO-1 viab 102
C[C@@H]1CN([C@H](C)CO)C(=O)Cc2cc(NC(=O)Nc3ccc(C(F)(F)F)cc3)ccc2O[C@@H]1CN(C)Cc1ccc2c(c1)OCO2	NOMO-1 viab 115.0
CC(C)NC(=O)Nc1ccc2c(c1)CC(=O)N([C@H](C)CO)C[C@@H](C)[C@@H](CN(C)S(=O)(=O)c1ccc(F)cc1)O2	none (no result: PD-1 reversal)
O=C(Oc1ccc(C2SCCS2)cc1)C1CCCCC1	none
C=C1C(=O)O[C@@H]2CC=C(CCC(C)O)C(C)C[C@@H]12 (stereo not given in full)	NOMO-1 viab 121
C[C@@H]1CN([C@H](C)CO)C(=O)c2cccc(NC(=O)C3CC3)c2O[C@@H]1CN(C)Cc1ccc(Oc2ccccc2)cc1	none (no result: PD-1 reversal, STK33 inh)
O=C(O)CCCc1cc2cc(Br)ccc2o1	none (no result: STK33 inh)
C[C@H]1CN([C@@H](C)CO)C(=O)Cc2cc(NC(=O)Nc3ccc(F)cc3)ccc2O[C@@H]1CN(C)Cc1ccc(C(F)(F)F)cc1	NOMO-1 viab 117.3 (no result: PD-1 reversal)
COCC(=O)Nc1cc(Sc2ccccc2)ccc1N=C(NC(C)=O)NC(C)=O	none
COc1ccc(OCCSc2nc3ccccc3n2C)cc1	none (no result: STK33 inh)
C[C@@H]1CN([C@H](C)CO)C(=O)c2cc(NC(=O)Cc3cn(C)c4ccccc34)ccc2O[C@H]1CN(C)Cc1ccccc1	none (no result: PD-1 reversal, STK33 inh)
CC(=O)c1cn(CC(=O)Nc2ccccc2)c2ccccc12	none
C[C@@H]1CCCCO[C@H](CN(C)Cc2ccc(C(=O)O)cc2)[C@@H](C)CN([C@H](C)CO)C(=O)c2cc(NC(=O)C3CCCCC3)ccc2O1	none
Cc1ccc2c(CC(=O)NCc3ccco3)coc2c1C	NOMO-1 viab 114.9
Nc1c(C(=O)c2ccc(Cl)cc2)oc2nc(-c3ccco3)cc(-c3cccs3)c12	none (no result: STK33 inh)
C[C@@H]1CN([C@H](C)CO)C(=O)Cc2cc(NC(=O)CCC(F)(F)F)ccc2O[C@@H]1CN(C)Cc1ccc(Cl)c(Cl)c1	NOMO-1 viab 116
Cc1cccc(-c2noc(CN(C(=O)c3ccc([N+](=O)[O-])c(C)c3)C(C)C)n2)c1	NOMO-1 viab 132
C[C@@H]1CN([C@H](C)CO)C(=O)Cc2cc(NC(=O)NC3CCCCC3)ccc2O[C@@H]1CN(C)S(=O)(=O)c1ccc(Cl)cc1	none
O=C(CCCC(=O)Nc1cc(C(F)(F)F)ccc1Cl)Nc1cc(C(F)(F)F)ccc1Cl	none
C[C@H]1CN([C@@H](C)CO)C(=O)Cc2cc(NC(=O)Nc3ccc(C(F)(F)F)cc3)ccc2O[C@@H]1CN(C)Cc1ccc2c(c1)OCO2	none (no result: PD-1 reversal)
O=C(Cn1c(S(=O)(=O)Cc2ccccc2)nc2ccccc21)N1CCOCC1	none (no result: PD-1 reversal)
CC(=O)Oc1ccc2c(c1)CCC1C2CC[C@@]2(C)C1CC[C@@H]2OC(C)=O (stereo not given in full)	none (no result: PD-1 reversal)
COc1ccc(-c2cc(C(F)(F)F)nc(SCC(=O)Nc3ccccc3C)n2)cc1	none (no result: NOMO-1 viab, PD-1 reversal)
N=c1ncn(CC(O)CO)c2nc(Br)[nH]c12 (stereo not given)	none (no result: STK33 inh)
